Rows were chosen to be rich in hits. Some 2.8% of all compounds tested hit in one or more screens of this group.
PI4K2A block: qHTS for small molecular inhibitors of PI4K2A; actives 0.13% (n = 420,000); purified PI4K2A, ADP-Glo luminescence, 1 h; stronger effect = lower value; Phosphatidylinositol 4-kinase type 2-alpha (Homo sapiens), Q9BTU6; activity change, negative = inhibition, % at 76.9 µM; in the data active = activity change below about -50%; inconclusive = mostly about -30% to -49%
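In this quantitative HTS, ADP production by PI4K2A was quantified luminescently after 1 h at ambient temperature; 100 microM adenosine served as plate-quality control.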
Pol iota inh: qHTS for Inhibitors of Polymerase Iota | DNA polymerase iota (Homo sapiens), Q9UNA4 | Pol iota fluorescent replication assay, 10 min | Potency, µM (doses to about 115 µM), usual class: inhibitors | actives 1% (n = 390,000) | AID 588590, 2011
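Fluorescent replication assay read twice, at 0 min and 10 min after adding 50 nM (final) substrate. Enzyme (10 nM) and compounds were first incubated 15 min at room temperature; enzyme-free buffer wells were negative controls.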
PI5P4Ka inh: qHTS for Inhibitors of phosphatidylinositol 5-phosphate 4-kinase (PI5P4K); Phosphatidylinositol 5-phosphate 4-kinase type-2 alpha (Homo sapiens), P48426; PI5P4Kalpha enzyme, ADP-Glo luminescence, 60 min; stronger effect = lower value; max response, %; actives 1.2% (n = 330,000); AID 652105, 2013; active = max response of -50% or lower; inconclusive = between -30% and -50%; inactive = -30% or higher; note: value at the top dose of about 77 µM
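Reactions run in 0.038 M HEPES pH 7.4, 0.28 mM EGTA, 0.1% CHAPS and 5% DMSO, with PI5P4Kalpha, substrate, compound and 5 microM ATP final, one hour at room temperature. Readout is ADP-Glo luminescence.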
Pol eta inh-1: qHTS for Inhibitors of Polymerase Eta; DNA polymerase eta (Homo sapiens), Q9Y253; recombinant Pol eta, fluorescent DNA replication assay; Potency, µM (doses to about 114 µM), most hits filed as inhibitors; actives 1.2% (n = 390,000)
Target sequence (Q9Y253 whole entry, looked up): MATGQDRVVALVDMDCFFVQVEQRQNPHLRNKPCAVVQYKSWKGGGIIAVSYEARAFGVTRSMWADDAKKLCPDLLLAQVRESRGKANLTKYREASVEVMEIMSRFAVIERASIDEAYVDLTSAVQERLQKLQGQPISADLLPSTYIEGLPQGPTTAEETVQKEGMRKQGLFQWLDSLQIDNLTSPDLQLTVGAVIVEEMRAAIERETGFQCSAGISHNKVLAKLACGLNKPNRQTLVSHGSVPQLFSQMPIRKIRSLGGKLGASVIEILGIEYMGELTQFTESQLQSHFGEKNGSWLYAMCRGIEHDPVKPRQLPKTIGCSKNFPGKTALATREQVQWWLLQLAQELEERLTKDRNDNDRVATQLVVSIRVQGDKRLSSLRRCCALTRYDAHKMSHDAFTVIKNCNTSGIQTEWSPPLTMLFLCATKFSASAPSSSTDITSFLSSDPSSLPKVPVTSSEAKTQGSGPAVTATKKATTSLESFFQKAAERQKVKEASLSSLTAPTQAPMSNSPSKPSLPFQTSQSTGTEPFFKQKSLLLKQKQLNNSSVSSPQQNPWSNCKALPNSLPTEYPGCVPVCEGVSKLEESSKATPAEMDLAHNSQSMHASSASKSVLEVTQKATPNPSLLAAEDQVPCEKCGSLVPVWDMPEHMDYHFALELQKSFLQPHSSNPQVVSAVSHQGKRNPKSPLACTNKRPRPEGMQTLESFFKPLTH
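Pol eta (10 nM) was preincubated with compounds for 15 min at room temperature, after which fluorescent replication substrate (50 nM final) was added to start the reaction. Fluorescence was read kinetically at 0 and 10 min.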
POLB inh: qHTS Assay for Inhibitors of DNA Polymerase Beta | Pol beta primer extension/strand displacement, fluorescence kinetic | Potency, µM (series often up to 114 µM), usual class: inhibitors | actives 1.3% (n = 340,000) | AID 485314, 2010 | P06746
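Homogeneous kinetic assay of primer extension and strand displacement by 10 nM Pol beta, preincubated 15 min at room temperature with compound before 50 nM substrate (final) was added. Read at 0 and 10 min; four-parameter Hill fit.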
Pol kappa inh: qHTS for Inhibitors of Polymerase Kappa | actives 0.53% (n = 400,000) | purified Pol kappa, fluorescent DNA synthesis assay, 10 min | Potency, µM (top dose mostly 107 µM), hits mostly inhibitors
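Here, compound and 10 nM enzyme are combined for 15 min at room temperature; adding 50 nM substrate (final) starts DNA synthesis, tracked by fluorescence at 0 and 10 min against buffer-only wells.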
Pol eta inh-2: qHTS for Inhibitors of Polymerase Eta: Confirmatory Assay for Cherry-picked Compounds. shares compounds with Pol eta inh-1. Pol eta primer extension, TAMRA/BHQ fluorescence, 10 min. Potency, µM, hits mostly inhibitors. actives 64% (n = 2,600)
ADP-Glo interf: qHTS for Inhibitors of PI5P4K: ADP-Glo counter assay. shares compounds with PI5P4Ka inh. ADP-Glo detection counter-screen, luciferase luminescence, no enzyme. Potency, µM (series often up to 76.9 µM), hits mostly inhibitors. 1,100 tested, under 10 active. AID 743285, 2014
Hits are given with their value. Unless noted, calls come from the whole dose curve; as a rule, active = well fitted curve in the direction sought with a large enough effect; inconclusive = small, poorly fitted or top-dose-only effect, or another doubt; inactive = no such curve, though single readings can be large; an effect the other way counts as inactive or inconclusive.

CC(=O)Nc1ccc2nc(SCC(=O)NCCOc3ccccc3)sc2c1 was read as PI4K2A block inactive, Pol iota inh inconclusive, PI5P4Ka inh -61, Pol eta inh-1 inactive, POLB inh inactive, Pol kappa inh inactive and ADP-Glo interf inactive.
`CSCC[C@H](NC(=O)[C@H](Cc1ccccc1)NC(=O)[C@H](Cc1cnc[nH]1)NC(=O)CNC(=O)[C@@H](NC(=O)[C@H](C)NC(=O)[C@H](Cc1c[nH]c2ccccc12)NC(=O)[C@H](CCC(N)=O)NC(=O)[C@@H]1CCCN1C(=O)[C@@H](NC(=O)[C@@H]1CCC(=O)N1)C(C)C)C(C)C)C(N)=O` gave Pol kappa inh inactive.
Screening CCN(CC)C(=O)CSc1nc2ccc(NC(=O)CSc3nnc(N)s3)cc2s1 returned PI4K2A block inactive, Pol iota inh 13µM, PI5P4Ka inh -57, Pol eta inh-1 11µM, POLB inh 32µM, Pol kappa inh inconclusive and ADP-Glo interf inactive.
Screening Cc1cccc(NC(=O)CCc2nc3sc4c(c3c(=O)[nH]2)CCCC4)c1 returned PI4K2A block inactive, Pol iota inh inactive, PI5P4Ka inh inactive, Pol eta inh-1 inconclusive and Pol kappa inh inactive.
COc1ccc(Cl)cc1C(Nc1cccnc1)c1ccc2cccnc2c1O (stereo not drawn) was read as PI4K2A block inactive, Pol iota inh inactive, PI5P4Ka inh -72, Pol eta inh-1 inactive, POLB inh inactive, Pol kappa inh inactive and ADP-Glo interf inactive.
`CC/C(C)=C1/NC(=O)NC1=O` gave PI4K2A block inactive, Pol iota inh inactive, PI5P4Ka inh inactive, Pol eta inh-1 inactive and Pol kappa inh inactive.
CC(C)Cc1nnc(NC(=O)CC(=O)Nc2ccccc2C(=O)O)s1 was read as PI4K2A block inactive, Pol iota inh inconclusive, PI5P4Ka inh -57, Pol eta inh-1 inactive, POLB inh inactive, Pol kappa inh inactive and ADP-Glo interf inactive.
For COc1ccc(Cl)cc1NC(=O)c1sc(-n2nc(C)c(Cc3ccccc3)c2C)nc1C the results were PI4K2A block inactive, Pol iota inh inactive, Pol eta inh-1 inactive, POLB inh inactive and Pol kappa inh inactive.
`COc1ccc(C(CNC(=O)COc2ccccc2)N2CCCCC2)cc1` (stereo not drawn) gave PI4K2A block inactive, Pol iota inh inactive, PI5P4Ka inh inactive, Pol eta inh-1 inactive and Pol kappa inh inactive.
`COc1ccccc1NC(=O)Nc1nc(CC(=O)Nc2cc(F)ccc2F)cs1` gave PI4K2A block inactive, Pol iota inh inactive, PI5P4Ka inh -52, Pol eta inh-1 inconclusive, Pol kappa inh inactive and ADP-Glo interf inactive.
Cc1nc(CSc2nsc(/C=C/N(C)C)c2C#N)cs1 was read as PI4K2A block inactive, Pol iota inh inactive, PI5P4Ka inh inconclusive, Pol eta inh-1 inactive, POLB inh inactive and Pol kappa inh inactive.
O=C1OC2(c3ccccc31)c1cc(Br)c(O)c(Br)c1Oc1c2cc(Br)c(O)c1Br was read as PI4K2A block inactive.
`Cc1ccc(C(=O)NCC(c2ccc3c(c2)OCO3)N2CCOCC2)cc1C` (stereo not drawn) gave PI4K2A block inactive, Pol iota inh inactive, Pol eta inh-1 inactive, POLB inh inactive and Pol kappa inh inactive.
`COc1ccc(-c2cc(-c3ccccc3)c(C#N)c(S(C)=O)n2)cc1` (stereo not drawn) gave PI4K2A block inactive, Pol iota inh inactive, PI5P4Ka inh inactive, Pol eta inh-1 inactive, POLB inh inactive and Pol kappa inh inactive.
O=c1c2ccccc2[nH]c2ccc(O)cc12 was read as PI4K2A block inactive, Pol iota inh inconclusive, PI5P4Ka inh -73, Pol eta inh-1 18µM, POLB inh 18µM, Pol kappa inh 79µM, Pol eta inh-2 54 and ADP-Glo interf inactive.
C=CCn1c(SCC(=O)NC2CCCCC2)nc2ccccc2c1=O was read as PI4K2A block inactive, Pol iota inh inactive, PI5P4Ka inh inactive, Pol eta inh-1 inactive, POLB inh inactive and Pol kappa inh inactive.
For Cc1c(C(=O)N2CCCC2)oc2ccc(Br)cc12 the results were PI4K2A block inactive, Pol iota inh inconclusive, PI5P4Ka inh -61, Pol eta inh-1 50µM, POLB inh inconclusive, Pol kappa inh inactive, Pol eta inh-2 inconclusive and ADP-Glo interf inactive.
Screening CCCCc1nnc(NC(=O)CC(=O)Nc2ccccc2C(=O)O)s1 returned PI4K2A block inactive, Pol iota inh inactive, PI5P4Ka inh -61, Pol eta inh-1 inactive, POLB inh inactive, Pol kappa inh inactive and ADP-Glo interf inactive.
Screening CCOC(=O)c1ccc(N2C(=O)c3n[nH]c(-c4cccs4)c3C2c2cccc(OC)c2)cc1 (stereo not drawn) returned PI4K2A block inactive, Pol iota inh inactive, Pol eta inh-1 inactive, POLB inh inactive and Pol kappa inh inactive.
`CCc1ccc(CN2CCN(C(=O)c3ccco3)CC2)cc1` gave PI4K2A block inactive, Pol iota inh inactive, PI5P4Ka inh inactive, Pol eta inh-1 inactive, POLB inh inactive and Pol kappa inh inactive.
`O=C(CCn1cnc2ccccc2c1=O)NCc1ccccc1Cl` gave PI4K2A block inactive, Pol iota inh inactive, Pol eta inh-1 inactive, POLB inh inactive and Pol kappa inh inactive.
O=C(Nc1cccc2cccnc12)c1csc(COCCO)n1 was read as PI4K2A block inactive, PI5P4Ka inh inactive and ADP-Glo interf inactive.
For O=C(NCc1cccc(F)c1)Nc1nnc([C@H]2C[C@H](O)[C@@H](CO)O2)s1 the results were PI4K2A block inactive, PI5P4Ka inh -50 and ADP-Glo interf inactive.
Screening CCCCOc1ccc(S(=O)(=O)NC(=O)C2(C)CCN2C(=O)CCc2ccccc2)cc1 (stereo not drawn) returned PI4K2A block inactive, PI5P4Ka inh -53 and ADP-Glo interf inactive.
Screening NC(=O)[C@@H]1CC2(CC(c3cccc(NC(=O)COc4ccc(Cl)cc4)c3)=NO2)CN1C(=O)COc1ccc(Cl)cc1 (stereo partly drawn) returned PI4K2A block inactive, Pol iota inh inactive, PI5P4Ka inh inactive, Pol eta inh-1 inactive, POLB inh inconclusive, Pol kappa inh inactive and ADP-Glo interf inactive.
`O=C(COc1ccccc1Cl)OCc1cc(=O)n2nc(-c3cccs3)sc2n1` gave PI4K2A block inactive, Pol iota inh inactive, Pol eta inh-1 inactive, POLB inh inconclusive and Pol kappa inh inactive.
N#Cc1ccccc1OCc1cn(CC(=O)c2ccc(O)cc2)nn1 was read as PI4K2A block inconclusive, Pol iota inh inconclusive, PI5P4Ka inh -58, Pol eta inh-1 inactive, Pol kappa inh inactive and ADP-Glo interf inactive.

High-throughput results as filed in PubChem.
